“And” between values parts separate entries of the source, which are not always exact repeats. Equal entries are not always repeated. The campaign covered roughly 320,000 compounds. About 22,000 (6.9%) were called active. A call without a number means that no potency is given here. Another 27% or so got no clear call; they are omitted. This is one part of a sample in which actives are shown more often than they occur. Calls follow the shape of the dose curve; as a rule, active = well fitted inhibition curve with a large enough effect; inconclusive = small, poorly fitted or top-dose-only effect, or another doubt; inactive = no such curve, though single readings can be large or run the other way. A structure can be active in one record and inactive in another.
Potency is read from the fitted curve at half-maximal effect.

This experiment in a line: Primary qHTS for delayed death inhibitors of the malarial parasite plastid, 96 hour incubation. The note with it: P. falciparum luciferase reporter growth; series mostly up to 28.7 µM. The text has this: The goal of this screen is to discover new antimalarial compounds that act by inhibiting the development of the apicoplast in the malarial parasite Plasmodium falciparum. The biochemical processes that make this organelle essential for erythrocytic stage parasites are not well understood. However, antibiotics such as azithromycin and tetracycline, which target the apicoplast translational machinery, have a potent antimalarial effect.
We have developed a cell-based assay that measures parasite growth based on the expression of an integrated copy of a firefly luciferase reporter. To detect small molecules that cause this "delayed death" phenotype, erythrocytes infected with the luciferase-expressing parasites were incubated with compounds for either one or two generations, corresponding to 48 and 96 hours, respectively. Compounds that inhibit parasite growth in the second generation, but not the first, should be enriched in antimalarials that target the apicoplast. Growth inhibition is detected by a decrease in luciferase activity.
Assay Provider: David Fidock and Eric Ekland, Columbia University
Keywords: NIH Roadmap, MLPCN, MLI, MLSMR, qHTS, NCGC, qHTS, malaria, luciferase, viability
Four microliters of infected erythrocytes (2% hematocrit, 0.05% parasitemia final concentration) in culture medium were dispensed and the plates incubated for 96 hours at 37 C in 5% CO2. Two microliters of luciferase detection reagent was added and luminescence was detected by a ViewLux (PerkinElmer) reader.
As for `CC1CC(C)CN(c2ccc(S(=O)(=O)N3CCOCC3)cc2)C1` (stereo unspecified), the Potency result was “inactive”.
On the same count and under the same terms, to `CC(Oc1ccc(F)cc1)C(=O)Nc1cc(S(=O)(=O)N2CCOCC2)ccc1N1CCN(C)CC1` (stereo unspecified) belongs “inactive”.
Same read-out and setting: the same measure for `O=C(Nc1cccc(F)c1)NC1CCCCCCC1`: “inactive”; for `COc1ccc(CCNC(=O)c2ccco2)cc1`: 7.38 µM (active).
For the compound `COCC1CCCN(C(=O)c2ccc3oc(C(C)C)nc3c2)C1` (stereo unspecified), the Potency entry was “inactive”.
Turning to `O=C(CCCN1C(=O)C2C3C=CC(C3)C2C1=O)N1CCN(c2ccccc2)CC1` (stereo unspecified), the Potency result is “inactive”.
For the compound `O=C(c1cc(-c2ccco2)nc2ccccc12)N(Cc1nnc(-c2ccc(Cl)cc2)o1)C1CC1`, the Potency is 2.08 µM (active).
Still for that read-out and setting: the same measure for `CC(=O)Nc1ccc(NC(=O)C(NS(=O)(=O)c2ccc3c(c2)OCCO3)C(C)C)cc1` (stereo unspecified): “inactive”; for `O=C1/C(=C/c2ccc(F)cc2)SC(=S)N1CCCC(=O)N1CCCCC1CCO` (stereo unspecified): 6.57 µM (active).
Still for that read-out and setting: the same measure for `Cn1sc(NC(=O)c2ccccc2)nc1=O`: “inactive”; for `CCOC(=O)c1c(NC(=O)c2ccc(N3CCOCC3)c([N+](=O)[O-])c2)sc(C)c1C`: “inactive”.
As to `CN1CCN(S(=O)(=O)c2cccc(C(=O)Nc3cccc(S(N)(=O)=O)c3)c2)CC1`, the Potency result is “inactive”.
As for `COc1cc(C(=S)NC2CCCCC2)ccc1O`, the Potency is 4.15 µM (active).
On the same count and under the same terms, the same measure for `O=C(/C=C/c1cccc(F)c1)NC1CC1`: “inactive”; for `CN(C)S(=O)(=O)c1ccc(N/C=C(\[N+](=O)[O-])S(=O)(=O)c2ccccc2)cc1`: “inactive”; for `COc1cc(C(=O)N/C(=C\c2cn(C)c3ccccc23)C(=O)N2CCOCC2)cc(OC)c1OC`: “inactive”.
With `CCOC(=O)c1cc(=O)c2ccc(OCc3ccccc3)cc2o1`, the Potency entry is “inactive”.
Same read-out and setting: the same measure for `Cn1c2c(c(=O)n(C)c1=O)C(c1cccc([N+](=O)[O-])c1)Nc1ccccc1O2` (stereo unspecified): “inactive”; for `Cn1nc(C(F)(F)F)c(C(=O)Nc2cccc(C(F)(F)F)c2)c1SCc1ccc(Cl)cc1`: 2.62 µM (active).
On to `O=[N+]([O-])c1ccc(O)c(/C=N/Nc2ccccc2[N+](=O)[O-])c1`, for which the Potency entry was “inactive”.
The same measure, in the same setting: to `O=c1onc(-c2c(F)cccc2F)n1-c1ccccc1Cl` belongs “inactive”.
Still for that read-out and setting: the same measure for `COc1nnc(-c2ccc(C)c(S(=O)(=O)N(C)C)c2)c2ccccc12`: “inactive”; for `Cc1cccc(NC(=O)c2cc([N+](=O)[O-])ccc2N2CCN(C)CC2)c1`: “inactive”; for `CCOC(=O)c1ccc(NC(=S)Nc2cc(C)cc(C)n2)cc1`: “inactive”.
Regarding `CN(C(=O)CSc1nnnn1-c1ccccc1)C1CCCCC1`, the activity change, negative = inhibition was 1.42% [at 5.75 µM] (inactive).
On to `CN=C(NC#N)NCCSCc1nc[nH]c1C`, for which the Potency entry is “inactive and 13.5 µM (active)”.
Still for that read-out and setting: the same measure for `CCOC(=O)c1nc(C)n(-c2ccc(Cl)cc2Cl)n1`: “inactive”; for `COc1ccc(N2CCN(C(=O)CN3C(=O)COc4ccccc43)CC2)cc1`: “inactive”; for `O=C(CCc1nnc2ccc(NCc3ccccc3Cl)nn12)NCC1CCN(C2CCCC2)C1` (stereo unspecified): 5.22 µM (active).
Turning to `Cc1ccccc1C(=O)NCC(c1ccco1)N1CCc2ccccc21` (stereo unspecified), the Potency entry is “inactive”.
On the same count and under the same terms, the same measure for `C=CCn1c(SCc2ccccc2)nc2c1c(=O)[nH]c(=O)n2C`: “inactive”; for `CC1CCCCC1NC(=O)CN1CCC(O)(c2ccc3c(c2)OCO3)CC1` (stereo unspecified): 13.1 µM (active).
Still for that read-out and setting: the same measure for `COCCN1C(=O)C(=O)/C(=C(/O)c2ccc(S(=O)(=O)N3CCOCC3)cc2)C1c1ccc(O)c(OC)c1` (stereo unspecified): “inactive”; for `CC(C)COC(=O)C1C2C=CC3(CN(C(C)c4ccc(Br)cc4)C(=O)C13)O2` (stereo unspecified): 6.57 µM (active).
As to `COc1cccc2c1OCC1COc3c(c(=O)n(C)c(=O)n3C)C21` (stereo unspecified), the Potency result is “inactive”.
Same read-out and setting: the same measure for `N#C/C=C/N1CCN(Cc2ccc3c(c2)OCO3)CC1`: “inactive”; for `C/C(=N\NC(=O)c1ccccc1F)c1ccccn1`: “inactive”; for `Cc1c(-c2nn(C)c(=O)c3ccccc23)oc2ccc(F)cc2c1=O`: 4.15 µM (active).
The same measure, in the same setting: to `CC(=O)c1ccc(S(=O)(=O)N2CCC(Oc3ccc(-n4cnnn4)cc3)CC2)cc1` belongs “inactive”; to `CC(C)(C)C1C/C(=C/c2ccco2)C(=O)/C(=C/c2ccco2)C1` (stereo unspecified), 13.1 µM (active); to `Cc1ccc(-c2nc(CS(=O)CC(=O)N3CCN(c4ncccn4)CC3)c(C)o2)cc1` (stereo unspecified), “inactive”.
Consider `CC(OC(=O)c1cc2ccccc2o1)C(=O)Nc1ccc(N2CCOCC2)cc1` (stereo unspecified), for which the Potency result was “inactive”.
Turning to `C/C(=N\NC(=O)c1cccnc1)c1ccc(-c2ccccc2)cc1`, the Potency entry is “inactive”.
The same measure, in the same setting: to `CCOc1ccc(C(CC(=O)O)NC(=O)C23CC4CC(CC(C4)C2)C3)cc1OC` (stereo unspecified) belongs “inactive”; to `Cc1cc(C)nc(N2CCC(C(=O)Nc3ccc4c(c3)OCCO4)CC2)n1`, 9.28 µM (active); to `C=CCn1c(CCc2ccc(OC(C)C)cc2)n[nH]c1=S`, “inactive”.
Consider `O=C(N/N=C/c1cccnc1)c1ccc(NC(=O)c2ccc(F)cc2)cc1`, for which the Potency entry was “inactive”.
As to `CC(C)(C)n1ncc2c(=O)n(Cc3c(Cl)cccc3Br)cnc21`, the Potency result was “inactive”.
The same measure, in the same setting: to `COc1ccnc2c1c(=O)n(Cc1cccc(F)c1)c(=O)n2C` belongs “inactive”.
On to `Cc1cccc(NS(=O)(=O)c2ccc(C(=O)NCC(C)(C)N3CCOCC3)cc2)c1C`, for which the Potency entry was “inactive”.
Same read-out and setting: the same measure for `CC(C)Oc1cccc(C(=O)C2CCCN(C3CCOCC3)C2)c1` (stereo unspecified): “inactive”.

For the origin of these results see PubChem BioAssay AID504834 (National Center for Advancing Translational Sciences (NCATS), 2011).
